Of roughly 8,800 targets only a part is listed; those with a hit were picked by preference. About 0.5% of all pairs of compound and target were hits. A number with no mark means an inactive call.
Assays:
Experiment in all cases: log2 fold change, soluble protein after heating vs DMSO (PISA); higher = thermal stabilisation; K562 lysate, 10 uM; active = over 0.2 and 3.5 SD of the protein, either way, in both replicates (recomputed)
nilotinib = compound: Cc1cn(-c2cc(NC(=O)c3ccc(C)c(Nc4nccc(-c5cccnc5)n4)c3)cc(C(F)(F)F)c2)cn1 [nilotinib]
Summary of the method: (§1)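 Soluble protein was defined as the supernatant remaining after 21,000xg for 90 min, following pooling of heated aliquots and adjustment to 0.5% NP-40 at 4°C. Before that, crude K562 extract at 1 mg/mL protein in PBS pH 7.4 with 1 mM MgCl2 was treated with 10 μM compound for 30 min and heated for 3 min across 48°C-58°C. Quantification used TMTpro 16plex LC-MS/MS with channel sums equalised, and values are log-two fold changes in thermal stability relative to solvent controls from duplicates.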

[1] = compound: Cc1nc(Nc2n[nH]c3c2CN(C(=O)N[C@H](CN(C)C)c2ccccc2)C3(C)C)c2sccc2n1
Summary of the method: as §1

dasatinib = compound: Cc1nc(Nc2ncc(C(=O)Nc3c(C)cccc3Cl)s2)cc(N2CCN(CCO)CC2)n1 [dasatinib]
Summary of the method: as §1

[2] = compound: Cc1ncc(-c2ccnc(Nc3ccc(S(C)(=O)=O)cc3)n2)n1C(C)C
Summary of the method: as §1

[3] = compound: Cn1cc(-c2ccc3c(c2)CCN3C(=O)Cc2cccc(C(F)(F)F)c2)c2c(N)ncnc21
Summary of the method: as §1

quisinostat = compound: Cn1cc(CNCC2CCN(c3ncc(C(=O)NO)cn3)CC2)c2ccccc21 [quisinostat]
Summary of the method: as §1

tipifarnib = compound: Cn1cncc1[C@@](N)(c1ccc(Cl)cc1)c1ccc2c(c1)c(-c1cccc(Cl)c1)cc(=O)n2C [tipifarnib]
Summary of the method: as §1

[4] = compound: NC(=O)Nc1cc(-c2cccc(F)c2)sc1C(=O)N[C@H]1CCCNC1
Summary of the method: as §1

[5] = compound: NC(=O)c1cnc(N[C@@H]2CCCC[C@@H]2N)nc1Nc1cccc(-n2nccn2)c1
Summary of the method: as §1

[6] = compound: NC1(c2ccc(-c3nc4ccn5c(=O)[nH]nc5c4cc3-c3ccccc3)cc2)CCC1
Summary of the method: as §1

[7] = compound: NCC(=O)Nc1ccc(-n2nc(C(F)(F)F)cc2-c2ccc3c(ccc4ccccc43)c2)cc1
Summary of the method: as §1

vorinostat = compound: O=C(CCCCCCC(=O)Nc1ccccc1)NO [vorinostat]
Summary of the method: as §1

silmitasertib = compound: O=C(O)c1ccc2c(c1)nc(Nc1cccc(Cl)c1)c1ccncc12 [silmitasertib]
Summary of the method: as §1

[8] = compound: O=C1NC(=O)C(c2cnc3ccccn23)=C1c1cn2c3c(cc(F)cc13)CN(C(=O)N1CCCCC1)CC2
Summary of the method: as §1

entospletinib = compound: c1cn2cc(-c3ccc4cn[nH]c4c3)nc(Nc3ccc(N4CCOCC4)cc3)c2n1 [entospletinib]
Summary of the method: as §1

UniProt Q9UEE5, sequence (Q9UEE5 whole entry, looked up): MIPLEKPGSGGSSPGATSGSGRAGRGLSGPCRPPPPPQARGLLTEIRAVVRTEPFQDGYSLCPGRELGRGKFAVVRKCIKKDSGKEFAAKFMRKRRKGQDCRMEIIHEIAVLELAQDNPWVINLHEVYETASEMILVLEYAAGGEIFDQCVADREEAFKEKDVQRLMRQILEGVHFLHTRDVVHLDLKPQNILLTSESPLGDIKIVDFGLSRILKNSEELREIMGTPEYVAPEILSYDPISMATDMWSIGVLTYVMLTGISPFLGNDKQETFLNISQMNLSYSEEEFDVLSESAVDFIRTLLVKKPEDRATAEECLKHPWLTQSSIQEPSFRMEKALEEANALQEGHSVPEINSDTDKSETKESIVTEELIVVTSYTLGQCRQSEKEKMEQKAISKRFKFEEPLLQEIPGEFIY
UniProt O14975, sequence (O14975 whole entry, looked up): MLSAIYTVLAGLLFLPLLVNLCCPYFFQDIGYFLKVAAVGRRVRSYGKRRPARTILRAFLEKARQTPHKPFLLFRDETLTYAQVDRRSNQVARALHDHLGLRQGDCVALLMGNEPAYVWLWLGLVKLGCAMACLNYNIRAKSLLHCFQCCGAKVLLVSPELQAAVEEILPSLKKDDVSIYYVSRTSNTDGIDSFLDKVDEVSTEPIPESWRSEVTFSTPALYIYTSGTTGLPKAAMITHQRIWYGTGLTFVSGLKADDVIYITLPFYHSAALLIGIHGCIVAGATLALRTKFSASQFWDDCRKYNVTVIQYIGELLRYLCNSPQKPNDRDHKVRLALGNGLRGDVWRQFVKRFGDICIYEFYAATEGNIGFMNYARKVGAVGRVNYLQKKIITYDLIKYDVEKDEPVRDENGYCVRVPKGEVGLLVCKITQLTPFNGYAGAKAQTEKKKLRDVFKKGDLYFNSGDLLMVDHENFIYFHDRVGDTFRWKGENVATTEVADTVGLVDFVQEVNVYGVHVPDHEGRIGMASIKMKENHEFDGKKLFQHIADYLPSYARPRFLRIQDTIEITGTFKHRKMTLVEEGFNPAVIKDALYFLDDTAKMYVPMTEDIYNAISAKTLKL
UniProt O60225, sequence (O60225 whole entry, looked up): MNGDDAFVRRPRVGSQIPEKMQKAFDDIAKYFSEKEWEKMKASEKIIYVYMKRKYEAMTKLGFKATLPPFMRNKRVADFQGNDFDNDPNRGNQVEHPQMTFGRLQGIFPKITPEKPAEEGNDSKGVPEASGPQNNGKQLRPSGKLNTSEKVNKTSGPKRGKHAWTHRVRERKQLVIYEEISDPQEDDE
UniProt Q15464, sequence (Q15464 whole entry, looked up): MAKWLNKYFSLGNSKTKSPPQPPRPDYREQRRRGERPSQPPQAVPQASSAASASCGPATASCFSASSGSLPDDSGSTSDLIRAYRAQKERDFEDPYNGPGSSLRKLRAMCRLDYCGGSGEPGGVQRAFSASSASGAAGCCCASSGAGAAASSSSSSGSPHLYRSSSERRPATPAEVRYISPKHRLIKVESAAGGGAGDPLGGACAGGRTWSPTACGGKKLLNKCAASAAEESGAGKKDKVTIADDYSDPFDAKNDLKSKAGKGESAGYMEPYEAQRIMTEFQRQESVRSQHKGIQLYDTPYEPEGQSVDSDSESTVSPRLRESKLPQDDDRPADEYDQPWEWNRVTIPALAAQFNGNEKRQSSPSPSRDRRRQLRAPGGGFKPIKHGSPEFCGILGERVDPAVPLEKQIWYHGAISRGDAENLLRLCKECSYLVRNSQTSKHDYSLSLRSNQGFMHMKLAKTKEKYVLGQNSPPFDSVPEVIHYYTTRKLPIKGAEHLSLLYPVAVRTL
UniProt Q96H78, sequence (Q96H78 whole entry, looked up): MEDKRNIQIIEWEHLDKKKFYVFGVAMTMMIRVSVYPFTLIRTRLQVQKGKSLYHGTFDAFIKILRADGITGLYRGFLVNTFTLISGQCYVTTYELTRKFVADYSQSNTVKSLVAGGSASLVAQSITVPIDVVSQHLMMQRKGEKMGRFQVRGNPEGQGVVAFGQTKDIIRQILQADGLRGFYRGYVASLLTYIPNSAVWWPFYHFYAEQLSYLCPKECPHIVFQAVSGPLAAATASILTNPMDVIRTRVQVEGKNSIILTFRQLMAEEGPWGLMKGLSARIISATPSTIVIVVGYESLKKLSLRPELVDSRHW
UniProt Q6PML9, sequence (Q6PML9 whole entry, looked up): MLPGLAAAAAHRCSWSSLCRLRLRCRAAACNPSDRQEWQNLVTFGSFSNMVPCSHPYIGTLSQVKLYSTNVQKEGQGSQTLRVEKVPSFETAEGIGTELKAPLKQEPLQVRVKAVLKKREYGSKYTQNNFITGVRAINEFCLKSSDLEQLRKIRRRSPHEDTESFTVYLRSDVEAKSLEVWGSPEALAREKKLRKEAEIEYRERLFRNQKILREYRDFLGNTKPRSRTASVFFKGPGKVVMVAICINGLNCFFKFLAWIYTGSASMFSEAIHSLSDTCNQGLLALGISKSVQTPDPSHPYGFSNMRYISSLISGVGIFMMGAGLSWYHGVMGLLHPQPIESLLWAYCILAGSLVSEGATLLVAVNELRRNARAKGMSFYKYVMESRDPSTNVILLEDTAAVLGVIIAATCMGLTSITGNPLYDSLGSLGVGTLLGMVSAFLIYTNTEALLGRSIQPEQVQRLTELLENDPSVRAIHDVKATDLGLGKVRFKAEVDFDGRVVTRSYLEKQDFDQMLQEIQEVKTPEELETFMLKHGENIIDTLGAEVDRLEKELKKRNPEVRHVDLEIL
UniProt O75182, sequence (O75182 whole entry, looked up): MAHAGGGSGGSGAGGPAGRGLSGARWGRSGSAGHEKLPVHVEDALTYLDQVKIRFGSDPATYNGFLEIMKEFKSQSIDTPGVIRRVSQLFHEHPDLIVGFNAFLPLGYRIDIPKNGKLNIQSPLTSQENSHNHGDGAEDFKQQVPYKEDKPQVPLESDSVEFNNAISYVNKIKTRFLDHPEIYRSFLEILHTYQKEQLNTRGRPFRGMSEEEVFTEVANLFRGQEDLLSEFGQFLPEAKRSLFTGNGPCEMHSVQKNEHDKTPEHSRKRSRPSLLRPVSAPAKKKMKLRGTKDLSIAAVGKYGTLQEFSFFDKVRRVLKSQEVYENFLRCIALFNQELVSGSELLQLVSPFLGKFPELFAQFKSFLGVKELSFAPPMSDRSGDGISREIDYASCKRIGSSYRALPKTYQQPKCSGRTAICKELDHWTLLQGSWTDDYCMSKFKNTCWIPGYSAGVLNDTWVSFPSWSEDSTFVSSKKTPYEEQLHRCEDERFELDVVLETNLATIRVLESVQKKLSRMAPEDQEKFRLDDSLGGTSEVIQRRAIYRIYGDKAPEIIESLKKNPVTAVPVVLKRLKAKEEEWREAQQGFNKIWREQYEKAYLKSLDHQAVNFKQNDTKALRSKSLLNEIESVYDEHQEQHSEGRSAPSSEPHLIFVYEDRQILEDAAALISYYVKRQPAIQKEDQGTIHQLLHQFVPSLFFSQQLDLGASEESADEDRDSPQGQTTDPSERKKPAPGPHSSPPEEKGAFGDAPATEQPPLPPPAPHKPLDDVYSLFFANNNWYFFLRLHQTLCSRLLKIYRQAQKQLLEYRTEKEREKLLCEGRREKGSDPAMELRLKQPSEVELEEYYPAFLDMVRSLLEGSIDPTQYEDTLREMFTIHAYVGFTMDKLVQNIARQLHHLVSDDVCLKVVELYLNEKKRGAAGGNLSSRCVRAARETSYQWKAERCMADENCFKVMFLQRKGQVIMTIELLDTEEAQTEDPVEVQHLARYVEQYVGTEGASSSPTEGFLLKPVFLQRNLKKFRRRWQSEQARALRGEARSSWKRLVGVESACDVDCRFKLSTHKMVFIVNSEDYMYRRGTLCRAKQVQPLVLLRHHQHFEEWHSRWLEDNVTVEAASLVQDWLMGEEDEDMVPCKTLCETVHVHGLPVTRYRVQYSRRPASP
UniProt Q07617, sequence (Q07617 whole entry, looked up): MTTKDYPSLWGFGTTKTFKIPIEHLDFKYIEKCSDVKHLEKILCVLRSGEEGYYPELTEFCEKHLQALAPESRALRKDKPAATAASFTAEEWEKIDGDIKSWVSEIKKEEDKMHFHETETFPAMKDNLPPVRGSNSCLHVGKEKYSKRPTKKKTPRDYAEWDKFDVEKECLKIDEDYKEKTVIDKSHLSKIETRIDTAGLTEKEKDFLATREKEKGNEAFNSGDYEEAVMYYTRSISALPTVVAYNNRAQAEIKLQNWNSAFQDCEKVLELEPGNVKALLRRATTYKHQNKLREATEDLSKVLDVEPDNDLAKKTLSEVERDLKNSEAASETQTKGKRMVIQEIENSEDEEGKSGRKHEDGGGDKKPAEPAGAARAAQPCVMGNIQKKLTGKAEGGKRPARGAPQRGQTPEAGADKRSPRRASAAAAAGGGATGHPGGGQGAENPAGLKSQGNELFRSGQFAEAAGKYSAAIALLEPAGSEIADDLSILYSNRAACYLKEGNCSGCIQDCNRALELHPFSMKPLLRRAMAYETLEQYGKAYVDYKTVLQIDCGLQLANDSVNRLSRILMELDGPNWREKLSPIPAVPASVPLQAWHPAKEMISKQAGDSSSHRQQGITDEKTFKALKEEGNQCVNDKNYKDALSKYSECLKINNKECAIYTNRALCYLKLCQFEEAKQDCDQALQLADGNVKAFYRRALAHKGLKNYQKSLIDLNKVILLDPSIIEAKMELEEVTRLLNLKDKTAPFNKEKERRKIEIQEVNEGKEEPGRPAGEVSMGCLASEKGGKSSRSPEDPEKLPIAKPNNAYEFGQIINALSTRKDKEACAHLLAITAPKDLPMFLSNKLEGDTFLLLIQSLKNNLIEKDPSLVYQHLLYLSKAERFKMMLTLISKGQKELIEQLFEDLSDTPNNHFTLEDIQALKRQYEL
UniProt Q15506, sequence (Q15506 whole entry, looked up): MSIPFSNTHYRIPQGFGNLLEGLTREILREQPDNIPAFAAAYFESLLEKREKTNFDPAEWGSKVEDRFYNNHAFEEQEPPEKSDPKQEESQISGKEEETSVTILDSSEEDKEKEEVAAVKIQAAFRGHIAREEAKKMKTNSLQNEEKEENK
UniProt O43805, sequence (O43805 whole entry, looked up): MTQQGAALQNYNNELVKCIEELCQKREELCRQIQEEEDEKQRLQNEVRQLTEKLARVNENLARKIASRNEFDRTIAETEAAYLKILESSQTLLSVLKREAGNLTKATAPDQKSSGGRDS

Target	log2 fold change (nilotinib)	log2 fold change [1]	log2 fold change (dasatinib)	log2 fold change [2]	log2 fold change [3]	log2 fold change (quisinostat)	log2 fold change (tipifarnib)	log2 fold change [4]	log2 fold change [5]	log2 fold change [6]	log2 fold change [7]	log2 fold change (vorinostat)	log2 fold change (silmitasertib)	log2 fold change [8]	log2 fold change (entospletinib)
TADA3 (UniProt O75528)	-0.022	-0.036	-0.014	-0.023	0.019	-0.037	-0.035	0.006	0.024	-0.044	0.018	-0.289 (active)	-0.021	0.034	0.009
SLC30A9 (UniProt Q6PML9)	-0.026	0.013	-0.035	-0.049	0.055	0.041	0.14	-0.044	-0.026	-0.008	-0.109	0.071	-0.058	0.004	-0.027
SLC27A2 (UniProt O14975)	0.056	-0.027	0.038	-0.053	-0.011	-0.078	0.031	-0.06	-0.033	0.029	-0.108	-0.237	0.08	0.367	-0.023
SNAPC2 (UniProt Q13487)	0.066	0	-0.24	-0.067	-0.122	-0.021	-0.106	0.029		0		-0.631 (active)	-0.122	-0.086	
SYNE2 isoform 2 (UniProt Q8WXH0)	0.086	-0.034	0.032	-0.002	-0.024	-0.176	0.005	-0.043	-0.021	-0.091	0.071	0.088	-0.015	0.051	-0.003
SSNA1 (UniProt O43805)	-0.038	0.057	-0.004	-0.004	-0.079	0.081	0.007	-0.039	0.006	0.019	-0.036	-0.34 (active)	0	-0.023	-0.065
STK17B (UniProt O94768)	-0.006	-0.022	-0.063	-0.197	0.065	-0.255	-0.08	0.634		-0.021		-0.221	0.807 (active)	0.052	
SSU72 (UniProt Q9NP77)	0.031	-0.007	-0.008	-0.028	0.037	-0.002	0.02	-0.021	-0.013	0.041	0.015	0.112	-0.026	-0.021	-0.014
SPATA5L1 (UniProt Q9BVQ7)	-0.012	-0.003	-0.115	0.016	0.093	-0.059	0.028	0.047	0.039	-0.092	0.029	-0.408 (active)	0.138	0.035	-0.021
SURF2 (UniProt Q15527)	-0.192	-0.052	-0.045	0.195	-0.031	-0.054	0.066	-0.036	0.014		-0.01			0.04	0.049
SZT2 (UniProt Q5T011)	-0.03	0.434	0.04	0.02	-0.122		-0.019		-0.009	-0.046		1.2 (active)	-0.081		-0.1
SSX5 isoform 2 (UniProt O60225)	0.008	-0.018		0.064			0.061		0.026	0.15	-0.111	-0.059	0.091		-0.035
SHB (UniProt Q15464)			0.05		0.004	0.072		-0.026	-0.02	-0.01		-0.356 (active)	0.117	0.044	
STN1 (UniProt Q9H668)	-0.149	-0.071		0.034		-0.104	0.005	0.156	0.032	0.02	-0.03	-0.2	-0.111	0.126	0.049
TAOK2 isoform 2 (UniProt Q9UL54)	0.109	0.013		-0.01			0.031								
SNUPN (UniProt O95149)	-0.007	-0.013		0.005		0.128	-0.015	0.042	-0.115	-0.482 (active)	-0.076	-0.037	0.142	-0.043	-0.066
SH3BP2 isoform 4 (UniProt P78314)			-0.027		-0.107	-0.111		0.019	0.141	0.048	0.08	-0.27	0.092	-0.017	
STK3 isoform 2 (UniProt Q13188)	0.015	0.274	0.132	0.179	0.276	-0.077	-0.014		0.108	-0.01	0.034	-0.05	0.022	0.025	-0.003
SPA17 (UniProt Q15506)			-0.065		-0.041	0.003		-0.015	0.042		0.049			0.022	-0.025
SNIP1 (UniProt Q8TAD8)	-0.1	0.037		-0.078			-0.149								
STK38L (UniProt Q9Y2H1)	-0.08	0.68 (active)	-0.002	-0.009	0.102	-0.122	0.04	0.552 (active)		-0.046		-0.162	0.184	0.022	0.043
SMPD2 (UniProt O60906)			-0.169		-0.102				0.029	0.069		0.261	-1.47 (active)		0.058

Target	log2 fold change (nilotinib)	log2 fold change [1]	log2 fold change (dasatinib)	log2 fold change [2]	log2 fold change [3]	log2 fold change (quisinostat)	log2 fold change (tipifarnib)	log2 fold change [4]	log2 fold change [5]	log2 fold change [6]	log2 fold change [7]	log2 fold change (vorinostat)	log2 fold change (silmitasertib)	log2 fold change [8]	log2 fold change (entospletinib)
SRC isoform 2 (UniProt P12931)					-0.023				0.015	0.012		0.073	-0.069		-0.111
SNAP23 isoform 2 (UniProt O00161)	0.011	-0.041		-0.054			-0.016		0.046	-0.116	0.146	-0.85 (active)	-0.028		-0.329
SLC12A6 isoform 2 (UniProt Q9UHW9)			-0.072		0.206	-0.011		-0.055	-0.043	0.039		0.17	-0.03	-0.064	-0.114
SLC39A13 (UniProt Q96H72)										-0.018		-0.064	-0.092		
SPPL2A (UniProt Q8TCT8)						-0.21		0.046	0	-0.072	0.407	-0.106	-0.069	0.047	0.141
SORBS3 (UniProt O60504)			0.005		-0.019	-0.088		0.022	0.036	-0.019	-0.122	-0.561 (active)	0.057	0.031	0.01
SOX5 (UniProt P35711)			-0.035		-0.095	0.027		-0.03	-0.186	-0.004	-0.036	-0.014	0.099	-0.027	-0.083
STK26 isoform 3 (UniProt Q9P289)			0.181		-0.028	0.093		0.203						0.014	0.116
SRGN (UniProt P10124)			0.003		-0.062	-0.026		0	0	-0.086	-0.073	0.132	-0.123	-0.087	-0.013
TARDBP (UniProt K7EN94)											0.1				-0.166
SLC41A1 (UniProt Q8IVJ1)	-0.009	0.012		0.07		0.23	-0.02	-0.003	0.014	0.055		0.06	-0.063	-0.37 (active)	0.007
STAU1 isoform 3 (UniProt O95793)	-0.051	-0.024		-0.023		-0.11	0.032	0.088		-0.047		-0.076	-0.103	-0.156	
SMIM1 (UniProt B2RUZ4)	0.056	0.05		0.195		0.168	0.039	-0.055	-0.188	-0.418 (active)		0.177	-0.076	0.12	0.042
SLC22A18 (UniProt Q96BI1)						-0.027		-0.032	0.029	0.007	-0.136	-0.044	0.006	0.004	0.013
SPAG1 (UniProt Q07617)						-0.037		0.007	0.164		0.227			-0.061	
STK17A (UniProt Q9UEE5)	0.076	0.188		0.249			-0.387								
SLC25A44 (UniProt Q96H78)			-0.539 (active)		-0.162	-0.025		0.044	0.005	0.363	0.13	0.025	-0.02	-0.056	-0.026
SIN3B (UniProt O75182)	1.42 (active)	-0.15		0.839		-0.079	0.086	0.077			0.195			0.559	-0.089
SLC30A6 isoform 2 (UniProt Q6NXT4)	-0.029	0.118		-0.067		-0.048	-0.071	0.093	0.012	-0.096	0.014	0.11	0.01	0.001	0.064
SLC35A3 isoform 2 (UniProt Q9Y2D2)	0.02	-0.001		-0.049		-0.241	0.069	0	0.019	0.056	-0.022	0.091	-0.07	0.019	0
SLCO4A1 (UniProt Q96BD0)	-0.006	0.044		0.008			0.076								
